Laboratory results: PubChem BioAssay (NCI)
The panel holds about 83,000 compounds, 20% with a hit somewhere; the sample as a whole holds those more often.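 Results are percent growth after 48 hours of single-concentration exposure. 100 means growth as in untreated cells, lower positive values show inhibition; negative values down to -100 show cell death.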 A number with no mark means an inactive call. The source made the active and inactive calls. How the source made its calls: active means growth percent below 10; inactive means the rest.

How the values were obtained:
Assay in all cases: NCI-60 one-dose screen, 48 h (100 = growth as untreated, 0 = no growth, -100 = all killed)
Settings in all cases: 10 µM unless noted
DU-145 prostate = system: DU-145 prostate
K-562 leukemia = system: K-562 leukemia
MALME-3M melanoma = system: MALME-3M melanoma
MDA-MB-231 breast = system: MDA-MB-231 breast
RXF 393 renal = system: RXF 393 renal
SF-268 CNS = system: SF-268 CNS
SF-295 CNS = system: SF-295 CNS
SF-539 CNS = system: SF-539 CNS
UACC-257 melanoma = system: UACC-257 melanoma
M14 melanoma = system: M14 melanoma

Structure (SMILES) | growth (DU-145 prostate) | growth (K-562 leukemia) | growth (MALME-3M melanoma) | growth (MDA-MB-231 breast) | growth (RXF 393 renal) | growth (SF-268 CNS) | growth (SF-295 CNS) | growth (SF-539 CNS) | growth (UACC-257 melanoma) | growth (M14 melanoma)
O=C(Nc1cccc(Cl)c1)Nc1ncc(CCNc2ncnc3ccsc23)s1 | 50.6% | 13.8% | 19% | 41.5% | -0.457% (active) | 39.4% | 20% | 24% | 11.5% | 10.3%
COC(=O)[C@H](C)NC(=O)[C@@H](OC)[C@@H]1Cc2cc3cc(OC4CC(OC5CC(O)C(O)C(C)O5)C(O)C(C)O4)c(C)c(O)c3c(O)c2C(=O)[C@H]1OC1CC(OC2CC(OC3CC(C)(O)C(O)C(C)O3)C(O)C(C)O2)C(O)C(C)O1 (stereo partly drawn) | 13.2% | 7.1% (active) | -49.3% (active) | 18.4% | -70.3% (active) | 14.1% | 3.96% (active) | -33.2% (active) | -0.386% (active) | -23.9% (active)
Cc1cc(-c2cc(O)ccc2Cl)cc2nnc(Nc3ccc(OCCN4CCCC4)cc3)nc12 | -89.4% (active) | -63.9% (active) | -68.4% (active) | -80.5% (active) | -73.4% (active) | -69.8% (active) | -76.3% (active) | -86.8% (active) | -75.9% (active) | -51.8% (active)
COc1ccc(S(=O)(=O)N(C(C)=O)c2ccccc2/C=C/c2cc[n+]([O-])cc2)cc1 | 16% | 7.61% (active) | 47% | 45.6% | -5.21% (active) | 34.6% | 13.7% | -30.4% (active) | 65.5% | -14.3% (active)
Cc1cc(N2CCCC2)nc(N(CCCNc2ccnc3cc(Cl)ccc23)Cc2ccc3c(c2)OCO3)n1 | 27.9% | -15.4% (active) | -76.9% (active) | 4.2% (active) | -66.1% (active) | 31.2% | -62% (active) | -90.5% (active) | – | -83.4% (active)
C=CC(=O)Nc1cccc(Nc2nc(Nc3ccc(N4CCN(C(C)=O)CC4)cc3OC)ncc2C(F)(F)F)c1 | 16.7% | 18.7% | 22.2% | 21.7% | -11.2% (active) | 24.1% | 39.5% | 18.6% | 24.5% | 16.9%
COc1cc2ncnc3c2cc1OCCCCCN(C)Cc1ccc(Br)cc1N3 | 31.1% | 26.1% | 71.8% | 63.7% | 69.3% | 65.1% | 78.7% | 88.6% | 31.5% | 36.9%
O=C1C=CC2(NN=C(c3ccccc3)N2c2cccc(Cl)c2)C(Cl)=C1 (stereo not drawn) | 103% | 28.6% | 107% | 61.6% | 92.4% | 74.9% | 76.7% | 96.8% | 78.4% | 84.7%
COc1ccc(Cc2cc(-c3ccccc3C)n[nH]c2=O)cc1 | 93.2% | 110% | 154% | 84.6% | 99.2% | 85% | 116% | 97.8% | 119% | 115%
COc1cc(NC2CCC(=O)N2c2ccc(Cl)cc2Cl)cc(OC)c1OC (stereo not drawn) | 103% | 106% | 93.3% | 111% | 120% | 98.7% | 101% | 101% | 99.1% | 94.9%
Cc1nc2cc(-c3nn(C(C)C)c4ncnc(N)c34)ccc2o1 | 1.98% (active) | 10.4% | -38.7% (active) | -9.12% (active) | -54.3% (active) | 4.35% (active) | -53.9% (active) | -61.7% (active) | -45.3% (active) | -7.38% (active)
CSc1nc2ncncc2[nH]1 | 112% | 93.9% | 111% | 99.3% | 45.4% | 105% | 81% | 89.6% | 114% | 90.7%
O=C(Nc1cn[nH]c1-c1nc2ccc(CN3CCOCC3)cc2[nH]1)NC1CC1 | 41% | 12.7% | 51.8% | 1.37% (active) | -56.5% (active) | 23.8% | -10.5% (active) | -60.9% (active) | 59.7% | 34%
N#CC[C@H](C1CCCC1)n1cc(-c2ncnc3[nH]ccc23)cn1 | 62.8% | 70.4% | 97% | 60.4% | 15.9% | 59.8% | 76.6% | 67.4% | 78.9% | 77.9%
Cc1ccc(-[n+]2c3cc(N)c(C)cc3nc3cc(C)c(Nc4ccccc4)cc32)cc1 | -79.3% (active) | -22.7% (active) | -58% (active) | -70% (active) | -98.7% (active) | -88.6% (active) | -39.2% (active) | -77% (active) | -48.8% (active) | -93.3% (active)
Cc1ccc(NC(=O)c2ccc(CN3CC[C@H](N(C)C)C3)c(C(F)(F)F)c2)cc1Nc1nccc(-c2cncnc2)n1 | 30.6% | -19.6% (active) | -79.2% (active) | -34.5% (active) | -20.2% (active) | 17.1% | -43.9% (active) | -89.6% (active) | -74.7% (active) | -61% (active)
Cc1cnc(NC(=O)Nc2cc(Br)c(C)cc2OC[C@@H]2CNCCO2)cn1 | 24% | -42.2% (active) | -48.1% (active) | 22.2% | -14.8% (active) | 33.6% | 4.01% (active) | -75.8% (active) | -76.8% (active) | -84.5% (active)
COC(=O)C1CCc2sc3ncnc(Nc4cn[nH]c4C(=O)Nc4ccc(CN5CCN(C)CC5)cc4)c3c21 (stereo not drawn) | -44.6% (active) | -24% (active) | -72.3% (active) | -0.275% (active) | -78.9% (active) | -1.56% (active) | 26.4% | -77.3% (active) | – | -0.905% (active)
C=CC(=O)N(C)[C@H]1C[C@H]2OC(C)(C1OC)n1c3ccccc3c3c4c(c5c6ccccc6n2c5c31)C(=O)NC4 (stereo partly drawn) | 28.7% | 4.26% (active) | -46.7% (active) | 7.42% (active) | -90.1% (active) | 6.45% (active) | -27% (active) | -49.1% (active) | – | -1.74% (active)
CN1CCN(c2nc(NCCNc3ccnc4cc(Cl)ccc34)c3ccccc3n2)CC1 | 34.6% | -14.1% (active) | -57.4% (active) | -10.8% (active) | -35.8% (active) | 32.6% | -38.7% (active) | -78.4% (active) | – | -63.3% (active)
CCN1CCN(c2cc(C)nc(N(CCCNc3ccnc4cc(Cl)ccc34)Cc3cccs3)n2)CC1 | 26.4% | -14.2% (active) | -85.7% (active) | -20% (active) | -53.8% (active) | 7.31% (active) | -69.4% (active) | -89.8% (active) | – | -84% (active)
CCN1CCN(c2cc(C)nc(N(CCCNc3ccnc4cc(Cl)ccc34)Cc3ccc4c(c3)OCO4)n2)CC1 | 20.1% | -30.4% (active) | -82.2% (active) | -29.5% (active) | -59% (active) | -0.704% (active) | -70% (active) | -88.6% (active) | – | -82.2% (active)
O=C1CC(c2ccc(Cl)cc2)c2ncn(-c3cccc(Cl)c3)c2N1 (stereo not drawn) | 62.9% | 23.8% | 53.2% | 48.3% | – | 58.2% | 47.6% | 33% | – | 21.6%
O=C(Cn1c(=O)ccn(CCCCCCCCOc2ccc(Br)cc2)c1=O)Nc1ccc(Oc2ccc(Cl)cc2)cc1 | 73.7% | 40.5% | 69.8% | 66.6% | 79.8% | 71.1% | 52.9% | 61.9% | – | 70.1%
Cc1cc2c(-c3nc4ccccn4c3NC3CCCCC3)c(O)c(O)cc2c(O)c1-c1c(C)cc2c(-c3nc4ccccn4c3NC3CCCCC3)c(O)c(O)cc2c1O | 32.3% | 10.2% | 42.5% | 26.5% | 39% | 38.2% | 16.6% | 16.9% | – | 16.5%
COc1cc(C2CC(c3ccc(Cl)cc3)=NN2c2ccc(Cl)cc2)cc(OC)c1OC (stereo not drawn) | 106% | 93.8% | 92% | 79.8% | 89.6% | 90.6% | 95.3% | 93.9% | – | 90.3%
COC(=O)C1=C(C(=O)OC)C23C=C(C)C1C2=C(C)C1(CC1)[C@@](C)(O)C3=O (stereo partly drawn) | 2.57% (active) | 81% | -44.4% (active) | 9.08% (active) | -64.4% (active) | 7.19% (active) | -4% (active) | -39.6% (active) | – | -43.1% (active)
